# Measured values published in PubChem BioAssay.
# Inconclusive results are not listed. The source made the active and inactive calls.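 Rule for the calls, unless noted: active = viability at or under a set limit in both replicates, limit being median viability minus 3 SD (cut at about 48% in these data, passing the limit was not always enough); inconclusive = at or under the limit in just one replicate; inactive = at or above the limit in both replicates.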
# Key:
# [1] = reducers of endogenous Her2 protein level, primary screen, SKBR3 breast tumor cells, AlphaScreen, ATP viability (AID 461;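 active = Her2 level under about 52% in both replicate screens, with viability over 70% of control, limit read from the data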;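 for Her2 level: lower value means less Her2 protein in the cells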;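 for viability: percent of carrier control wells set as 100% viability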); details: 18-24 h, measured here: SKBR3 viability, ATP luminescence, at 10 µM
# [2] = target: Receptor tyrosine-protein kinase erbB-2 (Homo sapiens) (UniProt P04626); test: as above; details: 18-24 h, at 10 µM, stronger effect = lower value
# [3] = SK-BR-3 cell growth inhibitors, pilot screen, 24 h, human (AID 572;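 active = viability at or below 10% of carrier control in both of two separate runs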;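 note: compound exposure lasted between 18 and 24 h rather than exactly 24 h; 100% = carrier-treated control wells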); details: SK-BR-3 viability, CellTiter-Glo luminescence, at 10 µM, stronger effect = lower value
# [4] = HUVEC growth inhibition – cell-based, human, primary screen (AID 575;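 active = viability at or below 30% in both replicate assays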;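 note: 100% = median of untreated cell wells with 0.1% DMSO on each plate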); details: HUVEC proliferation, CellTiter-Glo luminescence, 72 h; at 10 µM; stronger effect = lower value
# [5] = growth inhibitors of H69AR lung tumor, primary screen, human, duplicate replicates (AID 580); details: H69AR lung tumor cells viability, ATP luminescence, 72 h; at 10 µM; stronger effect = lower value;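 note: 100% = mean luminescence of untreated wells and 0% = no signal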
# [6] = reversal of MRP1-mediated doxorubicin resistance, pilot screen, H69AR cells, doxorubicin co-treatment (AID 601;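 active = viability loss from added drug above about 55%, and viability with drug at most 40%, in both replicates, limit read from the data, passing the limit was not always enough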); details: CellTiter-Glo, 72 h, at 10 µM; for differential viability (reversal): stronger effect = higher value
# [7] = 384-well plate pilot, post-Golgi transport modulator project, inhibition of yeast transport mutant growth (AID 636; in the data active = inhibition above about 31%); details: absorbance 615 nm, about 18 h, stronger effect = higher value
# [8] = growth suppression of yeast trafficking mutant, preliminary HTS, modulators of trafficking downstream of Golgi apparatus project, 1536-format plate, OD 615 nm (AID 637; in the data active = inhibition above about 30%); details: yeast transport mutant growth, absorbance 615 nm, 18 h; stronger effect = higher value
# [9] = OD615 S. cerevisiae growth inhibition, permissive medium, pilot counter-assay, permissive growth control for S. cerevisiae lifespan shortening project (AID 705;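 active = growth inhibition above 25% in both replicates, a cutoff set 3 SD above the mean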); details: OD615, 24 h, at 10 µM, stronger effect = higher value
# [10] = Restrictive medium S. cerevisiae growth inhibition, OD615, pilot screen of yeast lifespan reduction project, restrictive growth control (AID 706;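 active = growth inhibition above a set limit, 3 SD over mean compound inhibition, in both replicates, cut at about 43% in these data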;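 note: modified DeaD lifespan yeast strain shifted to restrictive glucose medium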); details: OD615, 48 h, at 10 µM, stronger effect = higher value
# [11] = viability gain of MRP-1-high H69AR cells under doxorubicin, pilot screen, MRP-1 activator project, CellTiter-Glo, duplicate (AID 807;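 active = viability increase at or above a cutoff of the median across tested compounds plus 3 SD, cut at about 8.5% in these data, passing the limit was not always enough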;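 note: compound pretreatment 18-22 h then 72 h combined with doxorubicin; 0% = doxorubicin alone and 100% = vehicle without doxorubicin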); details: H69AR viability with doxorubicin, CellTiter-Glo luminescence; at 10 µM; stronger effect = higher value
# [12] = growth suppression of PTEN-deleted HCT116, pilot screen, cell-based, HCT116 clonal line, CellTiter-Glo (AID 824;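 active = viability at or below 27.92% in each of two runs, the all-compound median minus 4 SD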;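 note: 0% = 20 µM Hyamine control and 100% = vehicle cell control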); details: 60 h, at 10 µM, stronger effect = lower value
# [13] = inhibitors of the yeast RAM network, pilot screen, dse1pr::URA3 reporter, 5-FOA selection (AID 869;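 active = inhibition over a set limit, the all-compound mean plus 3 SD, in both replicate runs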;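 note: 0% = DMSO wells with no growth and 100% = 10 µM 1-NA-PP1 with full growth; RAM network block rescues cells from 5-FOA so hits raise OD615 growth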); details: S. cerevisiae dse1pr::URA3 5-FOA growth, OD615, 2 d; at 10 µM; stronger effect = higher value; strain carries analog-sensitive mutant Cbk1 kinase
# [14] = RAM signaling pathway blockade in yeast – S. cerevisiae, Pdr1DBD-CYC8 efflux-inhibited sensitized strain, primary screen (AID 1298;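 active = RAM network inhibition above 8.4% in each of two replicates, 3 SD over the compound average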;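 note: 0% = DMSO untreated cells without growth and 100% = 10 µM 1-NA-PP1 full growth; higher means more yeast growth rescued from 5-FOA killing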); details: S. cerevisiae cbk1-as DSE1-URA3 strain, 5-FOA growth OD615, 2 d; at 50 µM; stronger effect = higher value
# [15] = growth suppression of beta-catenin knockout HCT116, pilot screen, human colon tumor cells (AID 823;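 active = cell viability at or below a set limit in both duplicate runs, the limit being the all-compound median minus 4 SD, cut at about 23% in these data, passing the limit was not always enough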;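 note: 0% = wells killed by 20 µM Hyamine and 100% = untreated DMSO cell wells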); details: CellTiter-Glo, 60 h, at 10 µM, stronger effect = lower value
# [16] = H69AR cells + 2 uM doxorubicin, measured here: viability with 2 uM doxorubicin, stronger effect = lower value
# [17] = H69AR cells, compound alone cytotoxicity
# Receptor tyrosine-protein kinase erbB-2 (Homo sapiens), sequence (P04626 whole entry, looked up): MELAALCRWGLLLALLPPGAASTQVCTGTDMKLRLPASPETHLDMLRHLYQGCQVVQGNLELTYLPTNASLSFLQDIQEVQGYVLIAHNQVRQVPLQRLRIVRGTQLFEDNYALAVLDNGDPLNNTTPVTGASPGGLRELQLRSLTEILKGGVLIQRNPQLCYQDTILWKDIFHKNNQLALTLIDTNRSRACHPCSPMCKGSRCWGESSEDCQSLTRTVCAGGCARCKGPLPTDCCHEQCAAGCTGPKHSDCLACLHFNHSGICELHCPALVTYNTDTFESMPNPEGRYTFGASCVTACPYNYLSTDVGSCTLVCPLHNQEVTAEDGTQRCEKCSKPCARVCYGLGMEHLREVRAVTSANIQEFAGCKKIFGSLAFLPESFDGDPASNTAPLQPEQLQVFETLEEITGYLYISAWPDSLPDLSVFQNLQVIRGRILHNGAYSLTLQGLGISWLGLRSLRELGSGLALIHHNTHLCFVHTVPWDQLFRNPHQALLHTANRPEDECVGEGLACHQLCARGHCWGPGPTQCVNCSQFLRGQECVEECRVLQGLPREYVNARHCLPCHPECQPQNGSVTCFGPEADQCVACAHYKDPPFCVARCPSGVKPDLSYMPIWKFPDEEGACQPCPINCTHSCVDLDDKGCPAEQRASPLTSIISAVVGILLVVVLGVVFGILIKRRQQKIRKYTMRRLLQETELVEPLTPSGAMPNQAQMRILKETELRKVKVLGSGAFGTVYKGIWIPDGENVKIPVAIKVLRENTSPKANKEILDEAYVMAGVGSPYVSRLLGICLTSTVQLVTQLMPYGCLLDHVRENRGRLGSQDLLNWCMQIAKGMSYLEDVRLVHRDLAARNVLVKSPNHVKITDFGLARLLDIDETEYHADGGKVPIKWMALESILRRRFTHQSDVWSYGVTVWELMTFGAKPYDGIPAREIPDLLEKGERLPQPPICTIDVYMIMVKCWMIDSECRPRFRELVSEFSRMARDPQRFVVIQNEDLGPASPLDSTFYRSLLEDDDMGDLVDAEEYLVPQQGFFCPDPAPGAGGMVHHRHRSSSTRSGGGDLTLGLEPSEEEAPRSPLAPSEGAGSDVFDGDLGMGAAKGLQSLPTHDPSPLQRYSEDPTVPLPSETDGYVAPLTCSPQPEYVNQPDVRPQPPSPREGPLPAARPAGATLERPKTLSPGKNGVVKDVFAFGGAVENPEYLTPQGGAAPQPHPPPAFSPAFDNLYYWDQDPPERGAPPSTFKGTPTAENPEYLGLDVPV
SMILES,viability [1] [%],Her2 level [2],viability [3],viability [4],viability [5],differential viability (reversal) ([6]; H69AR cells + 2 uM doxorubicin),"viability [6, 16] [%]","viability [6, 17] [%]",inhibition [7],inhibition [8],growth inhibition [9],growth inhibition [10],viability increase [11],viability [12],inhibition [13],RAM network inhibition [14],viability [15]
Cc1ccc(C(C(=O)NC2CCCCC2)N2CCOCC2)cc1 (stereo not given),95,100% (inactive),95% (inactive),106% (inactive),95.8% (inactive),4.12% (inactive),91.7,95.8,-5.89% (inactive),-4.13% (inactive),-9.79% (inactive),-10.3% (inactive),-2% (inactive),89.3% (inactive),1.07% (inactive),7.79% (inactive),
CSc1ccccc1NC(=O)C1CCCO1 (stereo not given),97.5,110% (inactive),97.5% (inactive),102% (inactive),93.9% (inactive),-0.325% (inactive),94.2,93.9,1.73% (inactive),-6.03% (inactive),-8.35% (inactive),-0.95% (inactive),-2.61% (inactive),98.6% (inactive),0.11% (inactive),2.42% (inactive),
CC(=O)NCC(=O)N(Cc1ccco1)C1(C(=O)NC2CCCCC2)CCCCC1,140,93% (inactive),140% (inactive),103% (inactive),90.9% (inactive),2.67% (inactive),88.3,90.9,-9.59% (inactive),2.7% (inactive),-7.64% (inactive),2.32% (inactive),-5.15% (inactive),90% (inactive),2.22% (inactive),-0.72% (inactive),
Cc1nc2ccc(Br)cn2c1NC(C)(C)C,89.5,103% (inactive),89.5% (inactive),101% (inactive),86.8% (inactive),0.425% (inactive),86.3,86.8,-6.58% (inactive),-10.3% (inactive),-13.4% (inactive),4.22% (inactive),-2.98% (inactive),,1.55% (inactive),1.46% (inactive),89.2% (inactive)
Cc1ccc(N(C(=O)C2CCC(=O)N2)C2(C(=O)NC3CCCCC3)CCCCC2)cc1 (stereo not given),110,99% (inactive),110% (inactive),108% (inactive),98.4% (inactive),3.47% (inactive),94.9,98.4,-0.55% (inactive),-0.79% (inactive),-9.55% (inactive),-6.46% (inactive),-2.37% (inactive),92.9% (inactive),2.28% (inactive),1.79% (inactive),
CCOC(=O)c1cc2c(=O)n3ccccc3nc2n(CCCOC)c1=NC(C)=O,90,94.5% (inactive),90% (inactive),109% (inactive),94.2% (inactive),26.5% (inactive),67.7,94.2,-5.48% (inactive),-0.48% (inactive),-6.91% (inactive),-0.22% (inactive),-4.92% (inactive),100% (inactive),1.38% (inactive),6.83% (inactive),
CCOC(=O)c1cc2c(=O)n3ccccc3nc2n(CC(C)C)c1=NC(=O)c1ccco1,84.5,83% (inactive),84.5% (inactive),70.4% (inactive),7.19% (active),4.44% (inactive),2.75,7.19,-2.47% (inactive),-3.33% (inactive),1.45% (inactive),4.24% (inactive),-7.74% (inactive),37.7% (inactive),0.955% (inactive),5.64% (inactive),
CCOc1ccc(-c2nnc3sc(-c4c(OC)cccc4OC)nn23)cc1,126,84% (inactive),126% (inactive),86.5% (inactive),86.2% (inactive),1.34% (inactive),84.8,86.2,-5.87% (inactive),10.5% (inactive),-0.61% (inactive),8.15% (inactive),-5.89% (inactive),71.3% (inactive),2.04% (inactive),4.81% (inactive),
CN1C(=O)C(O)(CC(=O)c2ccc(F)cc2)c2cc(Br)ccc21 (stereo not given),85.5,86.5% (inactive),85.5% (inactive),76.8% (inactive),20.1% (active),-30.8% (inactive),50.9,20.1,-5.2% (inactive),2% (inactive),-8.62% (inactive),-8.46% (inactive),-6.12% (inactive),15.8% (active),1.45% (inactive),-0.67% (inactive),
CCOC(=O)CCCOC(=O)c1ccc(S(=O)(=O)N(C)C)cc1,95,84.5% (inactive),95% (inactive),88.7% (inactive),100% (inactive),1.72% (inactive),98.7,100,-6.49% (inactive),2.79% (inactive),-13.7% (inactive),-2.25% (inactive),-2% (inactive),89.6% (inactive),1.5% (inactive),4.96% (inactive),
CCCCOC(=O)c1[nH]c2c(c1C)C(=O)CC(c1cc(OC)c(OC)c(OC)c1)C2 (stereo not given),89,74.5% (inactive),89% (inactive),77.4% (inactive),72.4% (inactive),0.9% (inactive),71.5,72.4,0.38% (inactive),-3.33% (inactive),-13% (inactive),-18.8% (inactive),1.17% (inactive),56.6% (inactive),1.75% (inactive),3.15% (inactive),
CCOC(=O)c1[nH]c(C)c(C(=O)Nc2ccc(C)cc2C)c1C,91.5,92% (inactive),91.5% (inactive),54.8% (inactive),22.2% (active),-28.5% (inactive),50.7,22.2,-3.72% (inactive),-3.5% (inactive),-12.6% (inactive),-5.29% (inactive),-6.07% (inactive),32.8% (inactive),1.79% (inactive),0.04% (inactive),
O=C1CCCC2=C1C(c1cccs1)n1nc(SCc3ccccc3F)nc1N2 (stereo not given),85,99.5% (inactive),85% (inactive),65.5% (inactive),81.7% (inactive),66.1% (active),15.6,81.7,-0.27% (inactive),10.2% (inactive),-6.56% (inactive),-6.42% (inactive),-5.19% (inactive),68.4% (inactive),1.23% (inactive),3.02% (inactive),
CCOCCCNC(=O)C(c1ccccc1)N(Cc1ccc2c(c1)OCO2)C(=O)CNC(C)=O (stereo not given),100,108% (inactive),100% (inactive),97.7% (inactive),105% (inactive),2.97% (inactive),102,105,-6.3% (inactive),1.59% (inactive),3.28% (inactive),-2.68% (inactive),-3.36% (inactive),,0.43% (inactive),1.52% (inactive),98.6% (inactive)
O=C(CCNS(=O)(=O)c1cccc2nsnc12)Nc1ccc2c(c1)OCCO2,90.5,96% (inactive),90.5% (inactive),88.7% (inactive),101% (inactive),12.9% (inactive),88.5,101,-7.95% (inactive),-1.11% (inactive),-7.75% (inactive),-0.065% (inactive),-3.8% (inactive),98.9% (inactive),2.37% (inactive),4.76% (inactive),
CCSc1oc(-c2ccco2)nc1S(=O)(=O)c1ccccc1,95,93.5% (inactive),95% (inactive),93.3% (inactive),89.3% (inactive),2.04% (inactive),87.2,89.3,-5.95% (inactive),-8.33% (inactive),-16.4% (inactive),11.4% (inactive),-2.68% (inactive),,1.75% (inactive),1.2% (inactive),92.7% (inactive)
Clc1ss/c(=N\c2ccccn2)c1Cl,100,77% (inactive),100% (inactive),77.8% (inactive),76.6% (inactive),4.38% (inactive),72.3,76.6,-9.18% (inactive),2.06% (inactive),3.12% (inactive),19.3% (inactive),-5.42% (inactive),96.8% (inactive),1.77% (inactive),3.89% (inactive),
CC(C)c1ccc(NC(=O)CCNS(=O)(=O)c2cccc3nonc23)cc1,98.5,89% (inactive),98.5% (inactive),84.6% (inactive),95.3% (inactive),1.35% (inactive),93.9,95.3,-8.9% (inactive),-3.17% (inactive),-7.97% (inactive),-5.83% (inactive),-1.42% (inactive),86.3% (inactive),0.265% (inactive),1.64% (inactive),
Cc1ccc(-n2c3c(cc(C(=O)O)c2=O)C(=O)CC(C)(C)C3)cc1,98,82.5% (inactive),98% (inactive),111% (inactive),87.8% (inactive),-3.07% (inactive),90.9,87.8,-1.84% (inactive),0% (inactive),-16.4% (inactive),-5.83% (inactive),-3.48% (inactive),100% (inactive),0.675% (inactive),4.71% (inactive),
O=C1NC(=O)C(CC(=O)N(Cc2ccco2)C2(C(=O)NC3CCCC3)CCCCC2)N1 (stereo not given),99.5,116% (inactive),99.5% (inactive),106% (inactive),92.6% (inactive),-1.5% (inactive),94.1,92.6,-7.95% (inactive),-6.51% (inactive),-7.63% (inactive),-4.51% (inactive),-3.06% (inactive),89% (inactive),0.975% (inactive),-0.51% (inactive),
